Data taken from PubChem BioAssay (Tox21).
Results filed as inconclusive are left out. Unmarked numbers belong to inactive results. Calls of active or inactive are those of the source. Calls come from the whole dose curve; as a rule, active = well fitted inhibition curve with a large enough effect in the signal ratio in the repeat runs, with a control signal flat; inconclusive = weak or mixed curves, or effect the other way; inactive = flat fitted curve, though single readings scatter; the % refers to the signal ratio.

Target: D(2) dopamine receptor (Homo sapiens) (UniProt P14416)
Sequence (P14416 whole entry, looked up): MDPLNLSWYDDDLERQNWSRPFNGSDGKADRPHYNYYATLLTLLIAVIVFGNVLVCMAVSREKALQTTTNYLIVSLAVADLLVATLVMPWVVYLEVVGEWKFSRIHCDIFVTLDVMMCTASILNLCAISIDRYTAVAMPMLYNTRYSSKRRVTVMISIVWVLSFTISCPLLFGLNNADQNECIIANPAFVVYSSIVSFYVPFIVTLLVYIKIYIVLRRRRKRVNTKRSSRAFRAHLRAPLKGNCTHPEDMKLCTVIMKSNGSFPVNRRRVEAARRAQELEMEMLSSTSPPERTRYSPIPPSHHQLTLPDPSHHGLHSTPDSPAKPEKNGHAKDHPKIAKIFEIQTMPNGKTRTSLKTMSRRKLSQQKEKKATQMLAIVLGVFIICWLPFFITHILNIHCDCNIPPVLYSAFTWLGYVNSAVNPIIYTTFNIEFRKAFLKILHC
Test: Dopamine D2 receptor (DRD2) small molecule antagonists, cell-based qHTS assay (AID 1963595)
Conditions: HEK293-DRD2 cAMP HTRF antagonist mode; series mostly up to 92.4 µM; activity change, negative = inhibition: at the top concentration
From the text: National Center for Advancing Translational Sciences [NCATS]
Division of Preclinical Innovation [DPI]
U.S. Environmental Protection Agency [EPA]
National Institutes of Environmental Health Sciences [NIEHS]
National Toxicology Program [NTP]
U.S. Food and Drug Administration [FDA]
DRD2 is the D2 subtype of the dopamine receptor, which is coupled to Gi subtype of G protein-coupled receptor. This G protein-coupled receptor inhibits adenylyl cyclase activity. The DRD2-HEK293 cell line stably expressing D2 dopamine receptor can be used for screening agonists and antagonists of interactions between D2 and its ligands. The Hek293-DRD2 cAMP assay is based on HTRF technology. It measures changes of cAMP accumulation in response to Gi coupled GPCR activation or inhibition.
Tox21 Assay Protocol Summary:
DRD2-Hek293 cells were dispensed at 600 cells/3uL/well in 1536-well white plates using a Multidrop Dispenser. After the assay plates were incubated at a 37 C/5% CO2 incubator for 24 h, 1 uL of Ro20-1724 at final concentration of 0.1 mM was transferred to the assay plate by a Flying Reagent Dispenser. Following Ro20-1724 addition, 23 nL of compound dissolved in DMSO, positive controls or DMSO only was added to the assay plates via Wako pintool station. The assay plates were incubated at room temperature for 10 min. Next, 1 uL of mixture of NKH477 (final concentration at 200 nM) and quinpirole (final concentration at 12 nM) was added into the plates. After the assay plates were incubated at room temperature for an additional 30 min, 2.5 ul/well of cAMP-d2 and 2.5 ul/well of anti-cAMP-cryptate were added respectively into the assay plates using a Flying Reagent Dispenser. The plates were incubated at room temperature for 1 h. The fluorescence intensity in the plates was measured at 340 nm excitation and 665 & 620 nm emission by an Envision plate reader.
% is set by controls: 0 for no effect and ±100 for the full control effect; potency is the fitted concentration of half-maximal effect.

Row | SMILES | activity change, negative = inhibition | Potency
1 | CCC1CO1 (stereo not given) | -5.51% | –
2 | C=C(C)C(=O)OCC[N+](C)(C)C | 3.35% | –
3 | O=C(c1ccccc1)c1ccc(Cl)cc1 | -0.357% | –
4 | CCC1=C(C)CN(C(=O)NCCc2ccc(S(=O)(=O)NC(=O)NC3CCC(C)CC3)cc2)C1=O (stereo not given) | 0.905% [at 42.5 µM] | –
5 | CCCCCCCC/C=C\CCCCCCCCN | 0.493% [at 42.5 µM] | –
6 | COc1cc(OC)nc(NC(=O)NS(=O)(=O)Nc2ccccc2C(=O)N(C)C)n1 | -1.87% | –
7 | CNCCc1ccccn1 | 5.11% [at 42.5 µM] | –
8 | O=C(O)c1cccc(C(=O)O)n1 | 6.19% | –
9 | O=C(O)c1cc(N=Nc2ccc([N+](=O)[O-])cc2)ccc1O | -1.23% | –
10 | CCCCCCC | 0.395% | –
11 | C[C@@H]1O[C@@H](O[C@@H]2[C@@H](O)[C@H](OCCc3ccc(O)c(O)c3)O[C@H](CO[C@@H]3O[C@H](CO)[C@@H](O)[C@H](O)[C@H]3O)[C@H]2OC(=O)/C=C/c2ccc(O)c(O)c2)[C@H](O)[C@H](O)[C@H]1O | 13.6% | –
12 | O=C(O)c1cccc(C(=O)O)c1C(=O)O | 11.6% | –
13 | O=c1[nH]sc2cc(Cl)ccc12 | 0.991% [at 42.5 µM] | –
14 | Cc1cccc(C)c1NC(=O)CN1CCCC1 | -1.74% [at 42.5 µM] | –
15 | C=C(C)c1ccccc1 | -0.689% | –
16 | C=CC(=O)OCCOCC(CC)(COCCOC(=O)C=C)COCCOC(=O)C=C | -11% | –
17 | O=C(O)c1cn(C2CC2)c2cc(Cl)c(F)cc2c1=O | 7.19% [at 42.5 µM] | –
18 | O=C(NC1CCN(CCc2c[nH]c3ccccc23)CC1)c1ccccc1 | – | 0.596 µM (active)
19 | CC(C)(C)C(=O)/C=C/c1ccc(Cl)cc1 | 2.22% | –
20 | O=C(O)CCC(=O)OC[C@@H](NC(=O)C(Cl)Cl)[C@H](O)c1ccc([N+](=O)[O-])cc1 | -1.2% [at 42.5 µM] | –

Row | SMILES | activity change, negative = inhibition | Potency
21 | O=C(O)c1ccc[n+]([O-])c1 | -1.82% [at 42.5 µM] | –
22 | CC(C)OCC1CO1 (stereo not given) | 15.1% | –
23 | COc1ccc(/C(C)=C/C(=O)O)c(OC)c1 | 2.61% [at 42.5 µM] | –
24 | CCOC(=O)C(=O)CCc1ccccc1 | -25.9% [at 42.5 µM] | –
25 | CCCCOCCOC(=O)COc1ccc(Cl)cc1Cl | 0.975% | –
26 | CCC=O | 5.06% | –
27 | CCOc1ccccc1O[C@H](c1ccccc1)[C@H]1CNCCO1 | -0.427% [at 42.5 µM] | –
28 | COC(=O)CC#N | -3.37% | –
29 | CCOC(=O)C(=O)c1csc(NC=O)n1 | 12.6% [at 42.5 µM] | –
30 | CCN(CC)C(C)=O | -0.762% | –
31 | Cc1ccccc1N1CCN(CCc2nnc3n2CCCC3)CC1 | -1.13% [at 42.5 µM] | –
32 | C[C@H](CCC(=O)NCC(=O)O)[C@H]1CC[C@H]2[C@@H]3[C@H](O)C[C@@H]4C[C@H](O)CC[C@]4(C)[C@H]3C[C@H](O)[C@]12C | -1.55% | –
33 | CN1Cc2cc(C(=O)N3CCC(C4CCNCC4)CC3)ccc2NC(CC(=O)O)C1=O (stereo not given) | -3.02% [at 42.5 µM] | –
34 | CCOc1nc2cccc(C(=O)O)c2n1Cc1ccc(-c2ccccc2-c2nn[nH]n2)cc1 | -2.14% [at 42.5 µM] | –
35 | COCCC(=O)OC | 11.5% | –
36 | CC(CCc1ccc(O)cc1)NCCc1ccc(O)c(O)c1 (stereo not given) | – | 10.6 µM (active)
37 | C=CC(=O)OCCOCCOCC | -1.81% | –
38 | CC(=O)Nc1ccn(C2COC(COC(=O)c3ccccc3)O2)c(=O)n1 (stereo not given) | 0.0151% [at 42.5 µM] | –
39 | N=C1N=C(N)c2ccccc21 | 4.83% | –
40 | CCCc1nc2c(C)cc(-c3nc4ccccc4n3C)cc2n1Cc1ccc(-c2ccccc2C(=O)O)cc1 | -0.646% [at 42.5 µM] | –
